In the library only some 10% were active in any assay of this set; here they are far more common.
KinaseGlo FLuc – Counterscreen for Luciferase (Kinase-Glo TM) Inhibition. Luciferin 4-monooxygenase (Photuris pensylvanica), Q27757. Kinase-Glo luciferase, ATP luminescence, 8 min. Potency, µM (series often up to 38.3 µM), for inactives: at the highest dose activity change, negative = inhibition, most hits filed as inhibitors. 200,000 tested, 0.28% active. AID 1379, 2008; active = well fitted inhibition curve with a large enough effect; inconclusive = small, poorly fitted or top-dose-only effect; also: potency is read from the fitted curve at half-maximal effect; nearly all actives have a fitted effect of over 60% in size
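Light output from Kinase-Glo luciferase with luciferin and 10 uM ATP in 50 mM imidazole pH 7.2, KCl, MgCl2, Tween 20, BSA; compound pin-delivered, 8-min ambient incubation, then luminescence read.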
HPGD inh – qHTS Assay for Inhibitors of HPGD (15-Hydroxyprostaglandin Dehydrogenase) | 150,000 tested, 4.3% active | AID 894, 2007 | purified HPGD, NADH fluorescence kinetic, PGE2 substrate | Potency, µM, inactives show at the top dose activity change, negative = inhibition, hits mostly inhibitors | 15-hydroxyprostaglandin dehydrogenase [NAD(+)] (Homo sapiens), P15428; also: potency is read from the fitted curve at half-maximal effect
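NADH formation kinetics: reaction with 30 uM PGE2 and 1 mM NAD+ (final), 20 nM enzyme, Tris-HCl pH 8 with Tween 20, after 15 min compound preincubation at room temperature. Fluorescence change, last versus first of five reads.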
ALDH1A1 inh – qHTS Assay for Inhibitors of Aldehyde Dehydrogenase 1 (ALDH1A1). Purified ALDH1A1, NADH fluorescence, propionaldehyde substrate. Potency, µM (titrated, usually from 75.3 µM), for inactives: top-dose activity, negative = inhibition, actives largely listed as inhibitors. 220,000 tested, 7.3% active. AID 1030, 2008;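 also: potency is read from the fitted curve at half-maximal effect; plate controls were no enzyme wells and a reference inhibitor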
Target sequence (P00352 whole entry, looked up): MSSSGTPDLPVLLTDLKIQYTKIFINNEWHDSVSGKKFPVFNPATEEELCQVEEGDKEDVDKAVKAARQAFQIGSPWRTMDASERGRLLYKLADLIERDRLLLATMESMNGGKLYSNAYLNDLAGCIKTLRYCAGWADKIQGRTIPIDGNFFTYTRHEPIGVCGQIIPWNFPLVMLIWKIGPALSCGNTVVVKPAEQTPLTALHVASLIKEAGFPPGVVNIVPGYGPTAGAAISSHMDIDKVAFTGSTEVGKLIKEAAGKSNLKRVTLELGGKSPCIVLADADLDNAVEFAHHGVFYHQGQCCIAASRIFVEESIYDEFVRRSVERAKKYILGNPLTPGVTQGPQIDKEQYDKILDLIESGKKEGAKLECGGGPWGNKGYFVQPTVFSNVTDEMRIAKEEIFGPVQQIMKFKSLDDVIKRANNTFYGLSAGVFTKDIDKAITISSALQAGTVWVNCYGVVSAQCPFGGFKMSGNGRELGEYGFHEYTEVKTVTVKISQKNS
PNC inhibitor – High Content Assay for Compounds that inhibit the Assembly of the Perinucleolar Compartment. PC3M PTB-GFP, PNC prevalence imaging, 16 h; hits give low values. activity change (PNC), negative = inhibition, % at 10 µM. 140,000 tested, 3.1% active. AID 2417, 2010;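 active = readout at or below -70, meaning at least 70% loss of cells showing the perinucleolar compartment, a nuclear body marking cancer cells; inconclusive = readout between -30 and a set limit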;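 also: plate controls were DMSO wells for no effect and camptothecin positive control wells for full effect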
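Compounds are pinned in duplicate onto adhered PC3M cells stably expressing GFP-tagged PTB and incubated 16 h at 37 C. Cells are then fixed, nuclei stained with Hoechst, and PNC-positive cells counted.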
IMPase inh – qHTS Assay for Identifying the Cell-Membrane Permeable IMPase Inhibitors | CHO-M1 cells, IP1 accumulation, HTRF TR-FRET ratio | inhibition (IP1 accumulation), % at 46.1 µM | Inositol monophosphatase 1 (Rattus norvegicus), P97697 | 120,000 tested, under 10 active; active = well fitted curve in the direction sought with a large enough effect in the signal ratio, not every such curve was filed as active; inconclusive = small, poorly fitted or top-dose-only effect, or a change in a side signal; inactive = no such curve, though single readings can be large or run the other way; the % refers to the signal ratio;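 also: cells stimulated with carbachol in lithium chloride buffer; plate controls were DMSO basal wells for no effect and reference inhibitor wells for full effect; higher means more IMPase inhibition seen as more IP1 and lower FRET ratio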
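Cellular IMPase inhibition is scored as a rise in cytosolic IP1, detected by competitive TR-FRET between d2-labelled IP1 and a europium anti-IP1 antibody. M1-expressing CHO cells were stimulated with carbachol for 30 min at 37C, with lithium (50 mM LiCl) present in the buffer.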
Lamin A splicing – qHTS Assay for Modulators of Lamin A Splicing. HeLa LMNA splicing GFP/RFP minigene ratio, 48 h. Potency, µM (series often up to 46.1 µM), for the others: at the top dose ratio change, negative = inhibition, actives largely listed as inhibitors. 200,000 tested, 0.01% active. AID 1487, 2009; active = well fitted inhibition curve with a large enough effect in the signal ratio, with a control signal flat, not every such curve was filed as active; inconclusive = small, poorly fitted or top-dose-only effect, or effect the other way, or a change in a side signal; the % refers to the signal ratio; also: potency is read from the fitted curve at half-maximal effect
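S3 HeLa cells stably expressing lamin A-EGFP splicing minigene plus DsRed2, 600 cells/well, 48 h compound exposure at 37C. Laser-scanning cytometry; analysed as GFP (500-530 nm)/RFP (575-640 nm) total intensity ratio; 0.5% DMSO vehicle.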
The depositor's hits bear a star; u = inconclusive; x = not tested or not shown; [ ] = dose if it differs, or a comment. Unless noted, calls follow the shape of the dose curve; as a rule, active = well fitted inhibition curve with a large enough effect (not every such curve was filed as active); inconclusive = small, poorly fitted or top-dose-only effect, or another doubt; inactive = no such curve, though single readings can be large or run the other way. Unless noted, % is scaled to controls: 0 for no effect and ±100 for the full control effect.

SMILES	KinaseGlo FLuc	HPGD inh	ALDH1A1 inh	PNC inhibitor	IMPase inh	Lamin A splicing
CCn1c(SCc2nc3sc(C(=O)O)c(C)c3c(=O)[nH]2)nc2ccccc21	-2.7%	15.8µM*	u	53.7	u	-1.9%
OCC(O)C(O)C(O)C(O)C(O)CO (centres undefined)	-5.0%	-7.5%	-6.8%	x	x	-9.9%
CCN1/C(=C2\SC(=S)N(Cc3ccccc3)C2=O)Sc2ccccc21	-0.6%	-14.7%	-1.3%	u	0.6	-8.9%
COc1ccccc1C1CN(c2ccc(F)cc2F)N=C1c1cccs1 (centres undefined)	2.2%	u	u	-94.4*	-26.2	-11.5%
COc1ccc(OC)c(CNC(=O)c2ccc3nc(C(C)C)oc3c2)c1	x	x	x	x	x	12.4%[46 µM]
O=C(Nc1ccc(-c2cn3ccsc3n2)cc1)C1CC1	-26.1%	-8.4%	-0.1%	u	1.1	4.4%
O=C(OCn1ncc(Br)c(Br)c1=O)c1ccc(F)cc1	-4.5%	22.4µM*	0.0891µM*	-10.3	u	u
O=C(Nc1ccc(OC(=O)c2ccco2)cc1)c1ccco1	12.6µM*	-23.3%	3.3%	145.5	1.8	-7.4%
COCCn1c(=O)c(-c2cn(C)c3ccccc23)nc2cnc(Oc3ccc(OC)cc3)nc21	-2.0%	-6.7%	-6.2%	x	x	x
CO[C@H]1COC(=O)[C@@H](Cc2ccccc2)NC(=O)[C@@H](C)COC(=O)C/C=C\[C@@H]1C	x	x	-0.4%[13.5 µM]	x	x	x
CN(C)S(=O)(=O)c1cccc(NC(=S)Nc2cc(Cl)cc(Cl)c2)c1	2.8%	-23.1%	u	35.0	-9.5	-1.3%
CCCCc1nn2c(=O)cc(COC(=O)c3ccc(NC(=O)c4cccc(OC)c4)cc3)nc2s1	x	x	x	x	x	12.2%[46 µM]
CCNC(=S)N1CCN(c2ccc([N+](=O)[O-])cc2)CC1	-2.8%	-9.9%	3.16µM*	13.5	3.4	1.5%
COc1ccccc1N(CC(=O)NCCSCc1cccc(Cl)c1)S(C)(=O)=O	x	x	x	x	2.0	x
Nc1nc(N)c2nc(-c3ccccc3)c(N)nc2n1	-0.8%	u	u	26.3	-29.3	u
C/C(CC1(O)C(=O)N(Cc2ccccc2)c2ccccc21)=N\O (centres undefined)	-0.5%	-16.5%	1.58µM*	u	26.5	6.4%
N#C/C(=C\c1ccncc1)c1nc2ccccc2c(=O)[nH]1	-0.8%	x	7.94µM*	x	x	u
O=C(NCc1ccccc1)c1ccc2c(=O)[nH]c3c(C(=O)NCC4CCCO4)sc(=S)n3c2c1 (centres undefined)	-1.9%	x	20µM*	x	x	u
Cn1c2c(c(=O)n(C)c1=O)C(C(F)(F)F)(C(F)(F)F)N=C(C1CCCCC1)N2	0.9%	-1.1%	7.2%	-92.9*	x	15.0%
C=CC1=C2C=C(C3CC3)N(Cc3ccco3)C=C2C(=O)C(C)(OC(=O)c2ccco2)C1=O (centres undefined)	-2.2%[7.66 µM]	-2.2%	0.1%[13.5 µM]	x	x	5.9%[9.22 µM]
COC(=O)c1ccc2nc(NC(=O)C3CCCCC3)sc2c1	0.1%	x	25.1µM*	x	x	u
CCOC(=O)c1c(C)[nH]c(C)c1S(=O)(=O)N1CCC(C(=O)Nc2ccc(OC)c(OC)c2)CC1	x	x	x	x	x	-8.3%[46 µM]
Cc1ccnc(SCc2cc(=O)c(OC(=O)c3ccc(S(=O)(=O)N(C)C)cc3)co2)n1	4.8%	-5.7%	1.4%	-108.8*	-9.3	-6.8%
COc1ccccc1OCCNC(=O)c1cc(SC)ccc1Cl	1.7%	-2.4%	-3.6%	-113.0*	x	-5.1%
COC(=O)[C@@]1(Cc2ccc(OC)cc2)[C@@H]2[C@@H](CC(=O)[C@H]2CC(=O)C(=O)N(C)C)CN1C(=O)c1ccccc1	1.0%	-4.7%	17.6%	-87.7*	x	1.8%
N#Cc1ccsc1NC(=O)CSc1ncn[nH]1	0.5%	-17.1%	-7.8%	-23.4	3.8	2.7%

Screening results (PubChem)
